Assay results taken from PubChem BioAssay (NCI).
“And” between values parts separate entries of the source, which are not always exact repeats. Identical values can stand only once. The panel holds about 83,000 compounds, 20% with a hit somewhere; the sample as a whole holds those more often.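 Compound tested at a single concentration for 48 hours in 96-well plates; a percent growth value below 10 was scored as active.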 Unmarked numbers belong to inactive results. The source made the active and inactive calls.

Test system: HL-60(TB) leukemia
Test: NCI-60 one-dose screen, 48 h (100 = growth as untreated, 0 = no growth, -100 = all killed)
Conditions: 10 µM unless noted

| Structure (SMILES) | growth |
| --- | --- |
| CCS(=O)(=O)N1CCCC(C(=O)Nc2nc3ccc(NC(=O)c4ccc(F)c(OC)c4F)cc3s2)C1 (stereo unspecified) | 53.9% |
| O=C1C=CC(=CC=C2N(Cc3ccc4ccccc4c3)c3ccccc3N2Cc2ccc3ccccc3c2)C=C1 | -26.5% (active) and -21.5% (active) |
| N#Cc1c(-c2cccnc2)cc(-c2ccc3ccccc3c2)[nH]c1=O | 72.6% |
| N#Cc1c(-c2ccc(Cl)cc2)nc2n[nH]c(-c3ccc(Cl)cc3)c2c1-c1ccc(C(F)(F)F)cc1 | 1.12% (active) |
| CC1=C(C(=O)c2ccccc2)C(c2ccc(-n3cncn3)cc2)n2c(nc3ccccc32)N1 (stereo unspecified) | 86.9% |
| O=C(Cn1c(/C=C/c2ccccc2)nc2ccccc2c1=O)Nc1ccccc1 | 64.7% |
